Measurements reported in PubChem BioAssay AID488969 (Vanderbilt High Throughput Screening Facility, 2010).
Over roughly 110,000 compounds, “z-score” has its median near -0.1; the highest 2% begin near 2. This is one part of a sample in which the highest values are shown more often than they occur. Active and inactive are the calls of the source.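 The calls were made as follows: active = z-score in the third read window above 3 or below -3; inactive = the rest.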

Each compound was assayed against Metabotropic glutamate receptor 8 (Rattus norvegicus) (UniProt P70579) (assay: rat mGluR8 modulators via GIRK flux, primary screen, cell-based, thallium flux, HTS (AID 488969)). Details: HEK293 rat mGluR8, GIRK (G protein-gated inwardly rectifying potassium channel) thallium flux, FluoZin2; at 10 µM; stronger effect = higher value; submaximal glutamate (EC20) added with thallium.
Metabotropic glutamate receptor 8 (Rattus norvegicus), sequence (P70579 whole entry, looked up): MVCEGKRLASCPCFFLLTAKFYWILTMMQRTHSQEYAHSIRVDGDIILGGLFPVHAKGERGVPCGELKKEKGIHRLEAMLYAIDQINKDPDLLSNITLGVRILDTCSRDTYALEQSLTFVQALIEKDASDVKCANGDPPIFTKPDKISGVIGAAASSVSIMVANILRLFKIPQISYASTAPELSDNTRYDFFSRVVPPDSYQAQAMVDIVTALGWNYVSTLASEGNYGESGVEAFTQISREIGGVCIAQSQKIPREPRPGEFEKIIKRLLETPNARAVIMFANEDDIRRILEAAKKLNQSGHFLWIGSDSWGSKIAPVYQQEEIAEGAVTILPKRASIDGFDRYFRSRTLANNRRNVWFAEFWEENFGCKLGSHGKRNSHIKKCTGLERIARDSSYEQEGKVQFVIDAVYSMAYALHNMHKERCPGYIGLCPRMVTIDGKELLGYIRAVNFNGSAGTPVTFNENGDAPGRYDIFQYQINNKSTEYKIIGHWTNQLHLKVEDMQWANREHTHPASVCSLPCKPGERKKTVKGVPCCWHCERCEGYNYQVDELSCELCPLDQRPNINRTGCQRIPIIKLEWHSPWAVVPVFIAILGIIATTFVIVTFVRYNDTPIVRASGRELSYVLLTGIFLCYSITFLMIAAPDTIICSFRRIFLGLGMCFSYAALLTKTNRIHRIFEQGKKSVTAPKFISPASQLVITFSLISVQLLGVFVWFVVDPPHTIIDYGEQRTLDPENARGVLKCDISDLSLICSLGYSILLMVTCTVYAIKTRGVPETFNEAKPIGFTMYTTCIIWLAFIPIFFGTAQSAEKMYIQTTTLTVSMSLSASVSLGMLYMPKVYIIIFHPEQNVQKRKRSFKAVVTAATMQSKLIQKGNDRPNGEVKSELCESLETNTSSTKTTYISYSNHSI

SMILES | z-score
CCCN1CCC(NC(=S)Nc2ccc(C(=O)OCC)cc2)CC1 | -0.26
Fc1ccc(CNC(=S)Nc2ccc(Cl)cc2)cc1 | 0.385
O=C(COc1c(Br)cc(Br)c2cccnc12)N1CCc2ccccc2C1 | 3.14 (active)
O=C(CN(Cc1ccc2c(c1)OCO2)C(=O)c1cnsn1)NC1CCCC1 | -0.186
CCC(NC(=O)NC1=NCCS1)(C(F)(F)F)C(F)(F)F | 0.399
N#CCCN(Cc1ccccc1)C(=S)NC(=O)c1ccccc1 | 2.39
CCN1CCN(C(=O)CN2C(=O)c3cccc4cccc2c34)CC1 | -0.191
COC(=O)c1ccc(C(=O)NC(=S)Nc2nc3c(s2)CCCC3)cc1 | 9.51 (active)
N#C/C(=C\c1c(N2CCC(C(N)=O)CC2)nc2ccccn2c1=O)C(=O)NCc1ccco1 | -0.0915
COC(=O)c1cc(OC)c(OC)cc1NC(=O)Nc1ccccc1OC | -0.56
CC(C)c1ccc(OCC(=O)N(Cc2ccccc2)c2ccccn2)cc1 | -0.499
Cn1nnnc1SCc1nnc(-c2ccccc2Br)o1 | 0.436
O=C(CCl)Nc1ccccc1Sc1ccccc1 | -0.216
Oc1ccc(Cl)cc1CNc1ccc(Br)cn1 | 0.33
CCc1cc(C(=O)N=Nc2c(O)[nH]c3ccc([N+](=O)[O-])cc23)c2ccccc2n1 | -0.481
CCOC(=O)C1CCC(CNCc2ccc(Cl)cc2)CC1 (configuration not stated) | -1.85
O=C(N/N=C/c1ccncc1)c1cc(Br)ccc1OCc1ccccc1 | 0.109
Cn1ncc2cc(NC(=S)NC(=O)c3ccccc3)ccc21 | 2.21
Cc1ccc(NC(=O)CSc2nnc(-c3ccncc3)n2C)cc1C | -0.215

SMILES | z-score
Cc1ccccc1C(=O)NNC(=O)CCC(=O)Nc1cccc(Cl)c1C | -0.34
COC(=O)c1ccc(CSc2n[nH]c(C)n2)o1 | -0.0591
Clc1ccc2c(c1)CCc1cccnc1C2=C1CCNCC1 | 2.74
NC(=O)N/N=C\c1cc(Br)ccc1O | -0.265
O=c1[nH]c(CN2CCc3ccccc3C2)nc2ccccc12 | 0.446
COc1ccc2c(c1)c1ncn(CCN3CCNCC3)c(=O)c1n2C | -0.141
Cc1ccccc1/C=c1\s/c(=C\C(=O)C(C)(C)C)[nH]c1=O | 5.84 (active)
CCOC(=O)C(C)Sc1nnc(Cc2cc(=O)[nH]c(=O)[nH]2)n1-c1ccc(OCC)cc1 (configuration not stated) | 0.465
N/C(=N\OC(=O)c1ccc(Cl)c(Cl)c1)c1cccnc1 | -0.145
O=C(NC1CCCCC1)C(c1ccc(O)cc1)N(CC1CCCO1)C(=O)C1COc2ccccc2O1 (configuration not stated) | 0.338
COc1ccccc1C(=O)Nc1ccc(S(=O)(=O)N2CCc3ccccc32)cc1 | 0.187
CC(C)OCCCn1c(=S)[nH]c2cc3c(cc2c1=O)OCO3 | 6.19 (active)
CCS(=O)(=O)n1nc(-c2ccccc2)nc1NCc1ccco1 | 2.2
CCC1=NC(c2ccc(OC)cc2OC)N(O)C1(C)C (configuration not stated) | -0.547
CC(C)OC(=O)c1c(NC(=O)c2ccco2)sc2c1CCCCC2 | -0.501
CCC(=O)NC(c1cccs1)c1cc([N+](=O)[O-])c2cccnc2c1O (configuration not stated) | -0.0253
CC(NS(=O)(=O)c1ccc(Cl)cc1)C(=O)NCc1ccco1 (configuration not stated) | 0.0263
COCc1nnc(NC(=O)c2ccco2)s1 | 0.76
Cc1ccccc1NC(=S)c1nc2ccccc2[nH]1 | 10.9 (active)

SMILES | z-score
CC(=O)C1CCN(Cc2ccccc2)CC1 | -0.262
OCCN(Cc1ccccc1)Cc1ccccc1Cl | 0.0815
COc1ccc(CCNC(=O)CCC(=O)N2CCN(S(=O)(=O)c3ccc(Cl)cc3)CC2)cc1OC | -0.0943
Cc1csc(NC(=S)Nc2cccc(Cl)c2)n1 | 14.7 (active)
COC(=O)c1ccc(COC(=O)c2ccc(SC)cc2OC)cc1 | -0.178
CC(C)NS(=O)(=O)c1ccc(OCC(=O)Nc2ccc3c(c2)OCO3)c(Cl)c1 | 3.09 (active)
COC(=O)c1ccccc1NC(=O)C1CCC(=O)N1S(=O)(=O)c1ccc(C)cc1 (configuration not stated) | 0.251
CCCCCc1ccc(S(=O)(=O)NCCc2ccncc2)cc1 | 0.483
COc1ccc2c(c1)CC/C(=C\c1ccc(OC)c(Cn3cccn3)c1)C2=O | -0.628
COc1nccnc1NS(=O)(=O)c1ccc(N=Cc2c(C)[nH]n(-c3ccccc3)c2=O)cc1 | -0.188
O=C(Nc1nc(=S)ss1)c1ccc(Cl)cc1Cl | 4.46 (active)
CCOC(=O)N1CCC(N2C(=O)c3ccccc3C2Nc2ccc(C)cc2)CC1 (configuration not stated) | -0.488
COc1cc(C(=O)OCC(=O)c2c[nH]c3ccccc23)ccc1OCC(=O)N1CCOCC1 | 0.0746
CCOC(=O)c1cnc2c(Cl)cccc2c1NCCN(C)C | 0.313
Fc1ccc(NC(=S)N2CCCC2)cc1 | -0.0754
O=C(NCC1(c2ccccc2)CCCC1)c1ccc(Br)o1 | -0.309
O=C(NCc1nc2ccccc2[nH]1)c1cccc(S(=O)(=O)N2CCOCC2)c1 | 0.567
CCC(C)(C)NC(=O)C(c1ccc(F)cc1)N(Cc1ccco1)C(=O)c1snc(C(N)=O)c1N (configuration not stated) | -0.00804
COc1ccc(C(=O)CSc2nc3ccccc3n2CC(=O)NC(C)(C)C)cc1 | -0.144
